Bioassay records as filed in PubChem BioAssay.
HBB splicing – qHTS Assay for Modulators of Hemoglobin Beta Chain Splicing; HBB splicing reporter cell assay, activation; EGFP reporter with mutant IVS2-654 intron; response scale: normalised to 500 nM splice-correcting PNA; Potency, µM (series often up to 46.1 µM), inactives show top-dose activation, hits mostly activators; 0.06% of 65,000 active; AID 925, 2007; note: potency is the fitted concentration of half-maximal effect; 0% is about no effect
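Compounds were applied for 2 days to HeLa EGFP-654 cells, 500/well in Optimem with 2% FCS. The reporter's EGFP is disrupted by mis-splicing of beta-globin intron IVS2-654. Readout: summed well GFP fluorescence from 488 nm laser scanning; reference was 500 nM antisense […] 654 PNA.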
Bst PK mod – Pyruvate Kinase. purified pyruvate kinase, luminescence ATP production; ribose 5-phosphate activator present at AC10. Potency, µM. 1.2% of 51,000 active. AID 361, 2006; in the data active = potency below about 11 µM; inconclusive = mostly about 12 µM to 25 µM;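 the screen sought inhibitors and activators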;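 note: potency is the fitted concentration of half-maximal effect; scaled between full activation by ribose 5 phosphate and full inhibition by luteolin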
GFP derepression – qHTS Assay for Epigenetic Modulators; mouse C127i GFP locus derepression, cytometry, 30 h; Potency, µM (doses to about 46.1 µM), for the others: top-dose GFP derepression (activation); 0.09% of 68,000 active; note: % of control where 0% means no effect
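Derepression screen: silenced CMV-GFP reporter in murine C127i cells, 30 h compound incubation at 37 C, washed cells imaged by laser-scanning cytometer to enumerate GFP-expressing objects of 20 to 120 um.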
FLuc inh – qHTS Assay for Inhibitors of Firefly Luciferase; Luciferin 4-monooxygenase (Photinus pyralis), P08659; purified firefly luciferase, luminescence, 8 min; Potency, µM (series often up to 57.1 µM), inactives show at the highest dose activity change, negative = inhibition, actives largely listed as inhibitors; 2.2% of 72,000 active; AID 411, 2009; note: potency is the fitted concentration of half-maximal effect; % is set by controls: 0 for no effect and ±100 for the full control effect; nearly all actives have a fitted effect of over 40% in size
Target sequence (P08659 whole entry, looked up): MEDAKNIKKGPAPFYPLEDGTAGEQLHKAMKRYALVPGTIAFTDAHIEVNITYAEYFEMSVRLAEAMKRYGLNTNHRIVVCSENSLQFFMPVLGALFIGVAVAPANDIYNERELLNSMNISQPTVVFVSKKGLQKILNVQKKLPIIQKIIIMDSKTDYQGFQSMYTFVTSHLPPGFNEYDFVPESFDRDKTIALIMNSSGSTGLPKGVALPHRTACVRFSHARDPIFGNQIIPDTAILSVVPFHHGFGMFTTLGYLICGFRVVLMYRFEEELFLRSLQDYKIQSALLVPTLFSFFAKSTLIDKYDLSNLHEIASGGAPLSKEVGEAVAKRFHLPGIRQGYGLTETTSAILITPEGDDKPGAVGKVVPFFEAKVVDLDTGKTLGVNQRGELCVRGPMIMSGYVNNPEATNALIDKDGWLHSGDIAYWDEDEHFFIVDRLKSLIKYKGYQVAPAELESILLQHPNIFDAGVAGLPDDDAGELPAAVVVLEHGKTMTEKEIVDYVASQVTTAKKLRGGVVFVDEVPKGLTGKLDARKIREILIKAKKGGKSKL
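Compounds were tested as concentration series (qHTS) against purified P. pyralis luciferase with luciferin and 10 uM ATP in 50 mM imidazole pH 7.2, 50 mM KCl, 7 mM MgCl2, 0.01% Tween 20, 0.05% BSA. Luminescence was read after 8 min at ambient temperature.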
* = called active by the depositor; i = inactive; u = inconclusive; x = not tested or not shown; [ ] = another dose, or the depositor's remark. Hits are enriched below; roughly 2.6% of the tested compounds scored in any of these assays. Unless noted, calls come from the whole dose curve; as a rule, active = well fitted curve in the direction sought with a large enough effect; inconclusive = small, poorly fitted or top-dose-only effect, or another doubt; inactive = no such curve, though single readings can be large; an effect the other way counts as inactive or inconclusive.

SMILES	HBB splicing	Bst PK mod	GFP derepression	FLuc inh
CC1(O)C(=O)C=C2C=C3CCCN3C=C2C1=O (stereo unspecified)	2%[9.22 µM]	x	x	x
O=C(Oc1ccccc1)N1CCC2(CC1)CCN(c1ccccn1)CC2	1%	x	0%[9.22 µM]	-2%[11.4 µM]
Cc1ccc2nc(SCC(=O)Nc3cc(C)on3)[nH]c2c1	1%	>57	-2%	-3%
COc1cccc(C2NC(=O)NC(C)=C2C(=O)Nc2cccc(C)c2C)c1 (stereo unspecified)	1%	>57	-3%	1%
O=C(O)C1=C/C(=C(/c2ccccc2)c2cc(C(=O)O)c(O)c3ccccc23)c2ccccc2C1=O	2%[9.22 µM]	x	0%[9.22 µM]	-8%[11.4 µM]
O=C(OCc1c(Cl)cccc1Cl)c1cnccn1	1%	4.7*	0%	1%
COc1cc(OC)c(/C=C2/C(=O)Nc3ccccc32)c(OC)c1	-2%	x	-1%	1%
Cc1cc(NC(=O)C(C)C)ncc1NC(=O)c1cccc(F)c1	x	>57	-2%	-1%
NC(=O)C1=CN([C@@H]2O[C@@H](COP(=O)(O)OP(=O)(O)OC[C@@H]3O[C@H](n4cnc5c(N)ncnc54)[C@@H](OP(=O)(O)O)[C@@H]3O)[C@H](O)[C@@H]2O)C=CC1	2%	x	0%	2%
COCCn1c(C)cc(C(=O)CSc2nc(C)cc(C)c2C#N)c1C	0%	>57	3%	-2%
COc1ccc2[nH]cc(CCNc3ccnc(-c4ccccc4C)n3)c2c1	1%	x	0%[9.22 µM]	-1%[2.29 µM]
COCCNc1ncnc2c1cnn2-c1ccc(Cl)cc1	x	10*	10%[20.6 µM]	10µM*
CCc1ccc(NC(=O)c2cc(C)on2)cc1	0%	i	-3%	7.9µM*
Cc1cccc(-c2cc3nc4c(c(N5CCOCC5)n3n2)CCCC4)c1	0%[57.5 µM]	u	-1%	16µM*
Cc1nnc(SCc2nnc(-c3ccccc3Br)o2)n1-c1ccccc1	-1%	>57	2%	0%
Cc1ccc(C(=O)Nc2ncc(Cc3ccc(F)cc3)s2)o1	0%[57.5 µM]	x	0%	20µM*
O=C1C(C=NCCCN2CCOCC2)=C(O)c2ccccc21	0%	x	-2%	-2%
COC(=O)COc1cccc(-n2cnnn2)c1	-2%	>57	0%	-3%
Nc1nonc1-c1noc(COc2ccccc2Cl)n1	-1%	x	0%	13µM*
COc1ccccc1N=c1oc2cc(O)ccc2cc1C(N)=O	1%	x	3%	7.9µM*
O=C(CCNc1ccccc1)c1ccc2c(c1)OCO2	2%[57.5 µM]	x	0%	16µM*
COc1cccc(OCCSc2nnc3sc4ccccc4n23)c1	-1%[57.5 µM]	x	4%	-14%
NCS(=O)(=O)O	0%[9.22 µM]	x	10%[9.22 µM]	2%[11.4 µM]
CCn1c(SCC(=O)c2ccc3c(c2)OCCO3)nnc1-c1ccco1	3%	x	0%	16µM*
Cn1ccnc1SCC(=O)Nc1ccc2ccccc2c1	1%	i	-2%	13µM*
SMILES	HBB splicing	Bst PK mod	GFP derepression	FLuc inh
O=C(Nc1ccc2nc(-c3ccco3)[nH]c2c1)c1cccs1	2%	10*	3%	13µM*
CC(C)Oc1ccc(C(=O)Nc2ccc(N(C)C)cc2)cc1	2%[0.0738 µM]	x	-2%	3.2µM*
O=C(COc1ccc(F)cc1Br)N1CCc2ccccc21	0%[57.5 µM]	>57	-2%	7.9µM*
COc1ccc2cc3c(N)c(C(=O)N4CCCC4)sc3nc2c1	0%	u	0%	u
Nc1ccc2oc(-c3ccccc3Cl)nc2c1	x	3*	16%[20.6 µM]	3.2µM*
CCOC(=O)C1CCN(c2nc(-c3ccccc3)nc3c2oc2ccccc23)CC1	5%[57.5 µM]	i	0%	1%
Cc1ccc(-n2cc3c(=O)n(C)c(=O)n(C)c3c2)cc1C	1%[57.5 µM]	10*	2%	-16%
CCOc1ccc(-c2nc(C#N)c(N3CCN(C)CC3)o2)cc1	-1%	u	-1%	1%
COc1ccc([C@@H]2CNC(=O)C2)cc1OC1CCCC1	0%[20.6 µM]	x	1%	3%
CCCOc1ccc(-c2nc(C#N)c(N3CCN(C)CC3)o2)cc1	4%[0.369 µM]	7.3*	2%	-3%
COc1ccc(C(=O)Nc2cc(OC)cc(OC)c2)cc1	0%	x	0%	4µM*
Oc1cccc(-c2nc3ccccc3s2)c1	6%	9.1*	3%	10µM*
Cc1cc(NC(=O)c2ccccc2)ncc1NC(=O)c1ccco1	x	i	2%	25µM*
Cc1cnc(CNc2nc(-c3ccccc3C(F)(F)F)nc3ccccc23)cn1	2%	x	0%[9.22 µM]	-3%[2.29 µM]
O=C(C1CCC(C(=O)N2CCc3ccccc32)CC1)N1CCc2ccccc21 (stereo unspecified)	1%	>57	0%	-2%
CN1CCN(Cc2nc3cccc4c3c([n+]2[O-])-c2ccccc2-4)CC1	-3%[9.22 µM]	x	2%[9.22 µM]	1%[11.4 µM]
Nc1nc(CSc2ncn(-c3ccccc3)n2)cs1	4%	x	14%	25µM*
NC(=O)c1ccc(-c2ccc(Br)cc2)o1	0%[57.5 µM]	5.1*	0%	-24%
C=C1CC[C@@H]2[C@](C)(CC[C@@H](O)[C@]2(C)CO)[C@@H]1C/C=C1/C(=O)OC[C@H]1O	x	x	7%[9.22 µM]	0%[11.4 µM]
CC(C)(C)c1ccc(C(=O)Nc2cnccn2)cc1	-3%	5.6*	3%	4µM*
CCN(CC)c1ccc2cc(-c3nc4ccccc4n3C)c(=O)oc2c1	u	x	10µM*	-27%
COc1ccc2cnn(CCOc3ccccc3)c(=O)c2c1OC	1%[57.5 µM]	x	-2%	16µM*
Cc1occc1C(=O)Nc1cc(=O)n(C)c(=O)n1C	3%	>57	-6%	-1%
Clc1ccc(-c2nnc(SCc3ccon3)o2)c(Cl)c1	0%	10*	0%	7.9µM*
O=C(CCn1c(=O)sc2ccccc21)Nc1nccs1	-3%	x	1%	20µM*
SMILES	HBB splicing	Bst PK mod	GFP derepression	FLuc inh
O=C(OCC(=O)c1ccccc1Br)c1ccccn1	0%[57.5 µM]	x	4%	13µM*
COc1cc2nc(=S)n3[nH]c(CCn4nc(C)cc4C)nc3c2cc1OC	-1%	>57	10µM*	-1%
O=c1oc(-c2cccs2)nc2scc(-c3cccs3)c12	-1%	i	0%	13µM*
c1ccc(-c2nnc(-c3ccccn3)nn2)nc1	-1%[57.5 µM]	7.1*	2%	u
Nc1cc(S(N)(=O)=O)ccc1SSc1ccc(S(N)(=O)=O)cc1N	1%[9.22 µM]	x	7%[9.22 µM]	2%[11.4 µM]
O=c1/c(=C\c2cccnc2)sc2nc3ccccc3n12	-1%	x	3%	-10%
COCCn1c(C)cc(C(=O)CSc2nnc3ccccn23)c1C	-1%	x	4%	10µM*
Cn1c(=O)c2c(SCc3ccccn3)nc(-c3ccccc3)nc2n(C)c1=O	0%	x	x	1%
COCOc1cc(OC)ccc1C(=O)/C=C\c1ccc2c(c1)OCO2	3%[9.22 µM]	x	x	-1%[11.4 µM]
Cc1cnc(C(=O)Nc2ccc3c(c2)CCC3)cn1	0%[57.5 µM]	i	-1%	16µM*
